High-throughput results as filed in PubChem.
A selection: hits, their analogues and other compounds. The true share with any hit is near 3.3%.
Mcl1-Noxa inh: disrupts binding of human Mcl-1 to Noxa peptide; actives 1.5% (n = 220,000); inhibition, % at 21.7 µM; AID 1022; TR-FRET Mcl-1/Noxa peptide binding, 2 h;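 active = compounds that cut the protein-peptide binding signal by more than 50% relative to plate controls in a single-dose test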;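 note: His-tagged Mcl-1 with rhodamine Noxa BH3 peptide and terbium anti-His antibody; 0% = Mcl-1 plus Noxa peptide wells and 100% = peptide-only wells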
eIF4E-4G inh: inhibitors of eIF4E and eIF4G interaction in translation initiation; inhibition, % at 21.7 µM; TR-FRET eIF4E-eIF4GI(517-606) binding, 2 h; AID 782; actives 0.37% (n = 220,000);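 note: 0% = full FRET control wells and 100% = background wells lacking eIF4GI fragment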
Target sequence (P63073 whole entry, looked up, the tested form may be a part): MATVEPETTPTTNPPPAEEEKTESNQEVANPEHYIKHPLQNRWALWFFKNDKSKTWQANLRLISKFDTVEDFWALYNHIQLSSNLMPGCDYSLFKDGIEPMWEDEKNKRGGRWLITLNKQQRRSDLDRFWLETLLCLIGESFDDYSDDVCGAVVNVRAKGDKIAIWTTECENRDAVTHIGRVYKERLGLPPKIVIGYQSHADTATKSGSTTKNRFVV
Target sequence (Q04637 whole entry, looked up, the tested form may be a part): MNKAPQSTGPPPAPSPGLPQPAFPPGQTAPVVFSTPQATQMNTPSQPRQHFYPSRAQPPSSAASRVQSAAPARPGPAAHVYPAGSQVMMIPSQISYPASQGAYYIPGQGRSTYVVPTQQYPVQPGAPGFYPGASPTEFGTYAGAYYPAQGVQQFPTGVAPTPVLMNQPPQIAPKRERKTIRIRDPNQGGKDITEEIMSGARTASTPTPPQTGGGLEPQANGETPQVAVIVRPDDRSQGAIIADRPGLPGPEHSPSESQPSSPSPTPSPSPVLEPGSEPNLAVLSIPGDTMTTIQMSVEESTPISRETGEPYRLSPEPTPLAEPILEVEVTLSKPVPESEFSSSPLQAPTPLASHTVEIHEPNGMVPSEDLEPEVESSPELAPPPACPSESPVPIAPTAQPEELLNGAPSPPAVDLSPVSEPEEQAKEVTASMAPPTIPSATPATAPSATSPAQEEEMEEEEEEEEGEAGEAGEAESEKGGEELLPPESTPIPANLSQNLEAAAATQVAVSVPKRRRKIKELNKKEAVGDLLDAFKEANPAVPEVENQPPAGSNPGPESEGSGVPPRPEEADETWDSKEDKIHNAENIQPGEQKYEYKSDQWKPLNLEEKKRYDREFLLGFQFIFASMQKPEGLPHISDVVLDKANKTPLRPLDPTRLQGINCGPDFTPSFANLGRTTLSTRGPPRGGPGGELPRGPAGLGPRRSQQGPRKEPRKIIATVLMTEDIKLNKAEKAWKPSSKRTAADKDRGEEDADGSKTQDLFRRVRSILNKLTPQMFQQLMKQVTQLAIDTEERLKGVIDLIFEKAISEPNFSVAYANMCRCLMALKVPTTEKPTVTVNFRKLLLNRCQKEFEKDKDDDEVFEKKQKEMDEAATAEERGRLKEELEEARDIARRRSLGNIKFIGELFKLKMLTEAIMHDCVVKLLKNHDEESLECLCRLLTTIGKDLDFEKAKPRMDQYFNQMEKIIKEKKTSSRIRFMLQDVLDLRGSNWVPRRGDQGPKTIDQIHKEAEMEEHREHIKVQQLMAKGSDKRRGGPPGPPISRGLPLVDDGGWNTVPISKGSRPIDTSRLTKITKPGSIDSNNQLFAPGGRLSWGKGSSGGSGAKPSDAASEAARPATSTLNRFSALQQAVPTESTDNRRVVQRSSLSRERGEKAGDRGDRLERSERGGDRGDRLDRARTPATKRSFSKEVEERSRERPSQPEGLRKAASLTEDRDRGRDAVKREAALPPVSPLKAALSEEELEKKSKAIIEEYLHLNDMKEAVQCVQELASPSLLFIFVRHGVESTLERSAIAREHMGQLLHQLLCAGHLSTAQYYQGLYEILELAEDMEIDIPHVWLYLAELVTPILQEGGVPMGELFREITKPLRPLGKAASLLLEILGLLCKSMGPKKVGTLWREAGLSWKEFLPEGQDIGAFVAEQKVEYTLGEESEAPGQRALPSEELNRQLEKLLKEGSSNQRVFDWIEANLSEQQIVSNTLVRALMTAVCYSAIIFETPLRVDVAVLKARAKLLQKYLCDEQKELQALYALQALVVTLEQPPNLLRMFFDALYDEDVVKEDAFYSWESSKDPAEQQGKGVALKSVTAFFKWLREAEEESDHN
14-3-3 Bad inh: disrupts binding of bovine 14-3-3 zeta to phospho-Bad peptide; TR-FRET 14-3-3zeta/Dy647-pBad peptide displacement, 1 h; inhibition, % at 21.7 µM; actives 0.71% (n = 220,000);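 active = inhibition above about 70%, limit read from the data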;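 note: 0% = full 14-3-3 plus peptide FRET controls and 100% = background without 14-3-3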
Mcl1-Bid inh: disrupts binding of human Mcl-1 to Bid peptide; Q07820; TR-FRET Mcl-1/Bid-Dy647 peptide binding, 1536-well; actives 0.97% (n = 220,000); inhibition, % at 21.7 µM; AID 1021;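 active = compounds that cut the binding signal by more than half at the single screening dose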;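 note: His-tagged Mcl-1 with europium anti-His antibody binding Bid BH3 peptide; 0% = Mcl-1 plus peptide wells and 100% = peptide-only wells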
p47phox inh: p47phox (human) inhibition | P14598 | p47phox/p22phox peptide binding, fluorescence polarization, 2 h | inhibition, % at 24.7 µM | actives 0.53% (n = 220,000) | AID 1274;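 note: 0% = p47phox with labelled peptide and 100% = labelled peptide alone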
Mcl-1 Bim block: inhibitors of Bim-Mcl-1 interaction, human; Q07820; Bead-based flow cytometry, Bim peptide-Mcl-1 binding; inhibition, % at 10 µM; actives 0.1% (n = 190,000); in the data active = inhibition above about 40%;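 note: 0% = no compound tracer wells and 100% = peptide blocker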
Starred values were filed as active, the others as inactive; / = not tested or not shown; [ ] = dose if it differs, or a comment.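 Rule for the calls, unless noted: active = inhibition above about 30% (limit read from the data); inactive = the rest.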

SMILES	Mcl1-Noxa inh	eIF4E-4G inh	14-3-3 Bad inh	Mcl1-Bid inh	p47phox inh	Mcl-1 Bim block
Cc1ccc(-c2nc3s/c(=C\c4ccco4)c(=O)n3n2)cc1	52*	0	-4	22	-20	-3
COc1ccc(OC)c(/C=N\NC(=O)CSc2nnc(CCCc3ccc(OC)c(C)c3)o2)c1	-1	2	-4	-10	-6	-4
COCc1cc(=O)[nH]c(SCCS(=O)(=O)c2ccc(Cl)cc2Cl)n1	15	3	-13	-24	-10	/
CCNc1nc(Oc2ccc(=O)[nH]n2)nc(N2CCOCC2)n1	5	-8	5	2	-24	-4
COc1cccc(C(c2sc3nc(C)nn3c2O)N2CCc3ccccc3C2)c1 (centres undefined)	52*	-3	-7	-9	12	0
COc1ccc2nc(-c3ccc(Cl)cc3)cc(C(=O)O)c2c1	10	0	3	-4	-5	/
O=C(CCCc1nc2ccccc2s1)Nc1ccc(N2CCOCC2)cc1	33	2	16	-30	4	-2
Cc1nnc(SCC(=O)N2CCN(C(=O)c3ccco3)CC2)n1-c1ccccc1	0	-4	-4	-4	-2	-2
CN(C)c1ccc(C(CNC(=O)c2ccccc2)c2c[nH]c3ccccc23)cc1 (centres undefined)	68*	-7	3	-1	-34	-2
CCc1ccccc1NS(=O)(=O)c1ccc2[nH]cc(C(=O)NC3CCCC3)c(=O)c2c1	72*	4	26	66*	-20	-2
O=C(NN1CCOCC1)c1cccc(COc2cccc(Br)c2)c1	3	-3	93*	-9	-2	0
CCN(CC)c1ccc(-c2n[nH]c(=S)n2-c2ccccc2)cc1	22	-3	-18	-50	5	-7
CC(C)(C)C1=Nn2c(nnc2-c2ccccc2F)SC1	-3	/	/	-23	3	-1
Cc1csc2c(SCC(=O)NNC(=O)C(Cl)Cl)ncnc12	-11	-4	-6	-10	-45	/
Cc1ccc(C(=O)Nc2ccccc2SCC2CSc3nc4ccccc4c(=O)n32)cc1 (centres undefined)	6	-5	-3	53*	1	-1
COc1ccc([C@@H]2C=C(C(=O)O)O[C@H](OCCCCO)C2)cc1	-2	-4	-3	-27	-18	/
OCC1(Cc2ccccc2)CCCN(Cc2ccn[nH]2)C1 (centres undefined)	4	0	-15	-43	-2	1
Cc1nn(-c2ccccc2)c(C)c1/C=N/n1c(-c2ccc(Cl)cc2)n[nH]c1=S	53*	1	39	22	5	-6
CCCS(=O)(=O)N1CCN(CC2CC3C=CC2C3)CC1 (centres undefined)	18	2	72*	-8	-2	2
CC(C)OP(=O)(OC(C)C)/C(C=O)=N\Nc1ccc([N+](=O)[O-])cc1	12	-1	-1	-25	3	/
Nn1c(SCc2c(F)cccc2F)nnc1-c1ccccn1	14	1	1	-24	-4	/
CCN(Cc1cc(=O)n2ccsc2n1)Cc1nc2ccccc2c(=O)[nH]1	-20	2	-14	-31	-9	0
COC(=O)c1ccc(COC(=O)CCS(=O)(=O)c2ccc(C)cc2)cc1	-5	4	-2	-19	-6	0
CCc1ccc(/C=C2\Oc3c(ccc(O)c3CN3CCN(CCO)CC3)C2=O)cc1	19	72*	5	-20	-18	/
CC(=O)c1csc(Nc2ccccc2Cl)n1	-14	0	90*	-3	0	/
SMILES	Mcl1-Noxa inh	eIF4E-4G inh	14-3-3 Bad inh	Mcl1-Bid inh	p47phox inh	Mcl-1 Bim block
COc1cc(CC(C#N)(CO)c2nc3ccccc3[nH]2)ccc1OC(F)F (centres undefined)	13	-6	25	5	-5	7
CC(C)c1nnc(NC(=O)CCC(=O)Nc2ccc3cn[nH]c3c2)s1	1	0	-7	-12	-5	/
CCN1C(=O)/C(=C/C=C2\C=CN(CC)c3ccccc32)SC1=S	64*	-1	-10	49	-13	6
COC(=O)c1cccc(OCC(O)Cn2cnc3cc(C)c(C)cc32)c1 (centres undefined)	12	16	-14	-5	-3	0
C#CCOCCOCCOCCNc1nc(N2CCN(C(=O)[C@H](C)n3cc(CCCN=C(N)N)nn3)CC2)nc(N2CCN(C(=O)[C@H](C)n3cc(CCCN=C(N)N)nn3)CC2)n1	15	1	11	6	7	-5
CCOC(=O)c1ccc(S(=O)(=O)NNC(=O)COc2cccc(C)c2)cc1	10	2	-1	-51	-3	0
Cc1nc2ccccc2c2oc(C(=O)NCc3ccc4c(c3)OCO4)cc12	-3	4	-3	1	121*	4
Cc1ccc(NC(=S)N(CCCN2CCCC2)Cc2cccn2Cc2ccc(Cl)cc2)cc1C	16	-2	-9	-26	5	-4
COc1ccc2cc(CN(CC3CCCO3)C(=S)NCc3ccco3)c(=O)[nH]c2c1 (centres undefined)	14	-2	-21	-16	-10	0
COc1cc(/C=C(\C#N)c2nc3c(s2)CCCC3)ccc1O	51*	3	37	29	-46	0
COc1ccccc1N1CCN(C(=O)c2ccc(CS(=O)(=O)c3ccccc3OC)o2)CC1	20	-2	-14	-26	-18	-1
CC(C)(C)C1=Nn2c(nnc2-c2ccccn2)SC1	31	51*	12	-12	0	2
O=C(Nc1ccc(Cl)cc1Cl)c1ccc(-c2ccccc2)cc1	70*	-1	-6	4	-6	-3
COc1ccc(CN2C(=O)CC(C(=O)NCCc3ccc(S(N)(=O)=O)cc3)SC2=Nc2ccccc2)cc1 (centres undefined)	5	0	1	-1	-6	0
NC(=O)c1cnn(-c2ccc3ccccc3c2)c1N	12	0	-4	-17	2	0
CC(C)S(=O)(=O)c1csc(NC(=O)Nc2cc(Cl)ccc2Cl)c1Cl	19	3	-3	11	-49	/
Cn1c(=O)c2c(nc(N/N=C/c3ccc(OC(=O)c4ccco4)cc3)n2Cc2ccc(F)cc2)n(C)c1=O	48	11	53	59*	9	-10
N#Cc1ccsc1NC(=O)CSc1nnnn1-c1ccc(O)cc1	66*	6	-1	-17	/	-1
O=C1c2ccccc2C(=O)N1CCc1c[nH]c2ccc(O)cc12	14	-1	-10	-30	-13	-7
CCC(C)[C@H](NC(=O)Nc1ccccc1F)C(=O)OC (some centres undefined)	-1	-1	-13	-8	4	/
Cc1nc2c(c(=O)n1CCC1=CCCCC1)c1nc3ccccc3nc1n2/N=C/c1ccccc1	17	-3	-3	-11	-99	0
CCCCCOC(=O)CSc1nnc(-c2cc(OC)c(OC)c(OC)c2)o1	6	3	-8	-3	31*	-1
CCCCN(C(=O)CSc1nnc(Nc2ccc(C)c(C)c2)s1)c1c(N)n(Cc2ccccc2)c(=O)[nH]c1=O	16	-42	-16	-8	-80	1
COc1cc2c(cc1OC)C(c1ccccc1F)OC(=O)C2 (centres undefined)	10	-4	-5	-8	-2	96*
CCOc1ccc2nc(NC(=O)c3cccc(-c4cc5ccccc5oc4=O)c3)sc2c1	76*	9	52	84*	57*	-6
